Test results published in the supplement of paper PMC8975748.
Counter-ions that a name gives are not always drawn.

What follows are molecules tested on Saccharomyces cerevisiae BY4741 SeMeCo community (assay: z-score of subpopulation abundance vs DMSO median, subpopulation auxotrophic for HUM; higher = larger share of this subpopulation than in DMSO controls). Conditions: 10 µM; 24 h; SM minimal medium; subpopulation (auxotrophy): HUM.
Procedure: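 Fluorescent four-plasmid SeMeCo (self-establishing metabolically cooperating S. cerevisiae BY4741 community; plasmids pH-mRuby2, pL-mWasabi, pU-eCFP, pM-TagRFP657) was grown 24 h in minimal SM medium with each Selleck FDA-approved drug at 10 µM in 384-well plates. Cells were fixed and imaged by high-content confocal microscopy. For each auxotrophic subpopulation (and the prototroph), a z-score gives the deviation from the DMSO vehicle-control population median.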

SMILES	z-score of subpopulation abundance
COc1cc(NC(C)CCCN)c2ncccc2c1 (stereo not given) [Primaquine Diphosphate]	-1.39
CN(C)CCCN1c2ccccc2Sc2ccc(Cl)cc21 [Chlorpromazine HCl]	0.9
COc1cc2c(cc1OC)-c1cc3ccc(OC)c(OC)c3c[n+]1CC2 [Palmatine]	0.8
CCCN(CCc1cccs1)[C@H]1CCc2c(O)cccc2C1 [Rotigotine]	-0.69
COc1ccc(C(C)=O)c(O)c1 [Paeonol]	0.18
COCCCC/C(=N\OCCN)c1ccc(C(F)(F)F)cc1 [Fluvoxamine maleate]	0.06
COc1cc(O)c(C(=O)Nc2nc(C(=O)NCCN(C(C)C)C(C)C)cs2)cc1OC [Acotiamide hydrochloride]	0.54
CC1=C[C@H]2C(=O)O[C@H]3C[C@@H](C/C=C(\C)C[C@@H](C)/C=C/C=C4\CO[C@H](/C1=N\O)[C@@]42O)O[C@@]1(CC[C@H](C)[C@@H](C)O1)C3.CC[C@H]1O[C@]2(CC[C@@H]1C)C[C@@H]1C[C@@H](C/C=C(\C)C[C@@H](C)/C=C/C=C3\CO[C@@H]4/C(=N\O)C(C)=C[C@@H](C(=O)O1)[C@]34O)O2 [Milbemycin Oxime]	0.03
Cc1onc(-c2ccccc2)c1C(=O)N[C@@H]1C(=O)N2[C@@H]1SC(C)(C)[C@@H]2C(=O)O [Oxacillin sodium monohydrate]	0.65
CCC1(c2ccccc2)C(=O)NCNC1=O [Primidone]	0.42
COc1cc(N)c(Cl)cc1C(=O)NC1CCN(CCCOc2ccc(F)cc2)CC1OC (stereo not given) [Cisapride]	-0.94
Cc1[nH]c(=O)c(C#N)cc1-c1ccncc1 [Milrinone]	-1.04
CCCc1nn(C)c2c(=O)[nH]c(-c3cc(S(=O)(=O)N4CCN(C)CC4)ccc3OCC)nc12 [Sildenafil Citrate]	-0.06
O=c1[nH]c(=O)n([C@H]2C[C@H](O)[C@@H](CO)O2)cc1I [Idoxuridine]	-0.68
c1cnc(N2CCN(Cc3ccc4c(c3)OCO4)CC2)nc1 [Piribedil]	-0.11
CN1CCCN=C1/C=C/c1cccs1 [Pyrantel Pamoate]	-0.34
CCCCCOc1ccccc1/C(=C\SC)n1ccnc1 [Neticonazole Hydrochloride]	6.29
O=[N+]([O-])c1ccc(O)c2ncccc12 [Nitroxoline]	19.7
N#Cc1ccc(Oc2ccc3c(c2)COB3O)cc1 [Crisaborole (AN2728)]	1.2
COC(=O)C1=C(C)NC(C)=C(C(=O)OCCN(C)Cc2ccccc2)C1c1cccc([N+](=O)[O-])c1 (stereo not given) [Nicardipine HCl]	0.62

SMILES	z-score of subpopulation abundance
Oc1ccc(C2CNCCc3c2cc(O)c(O)c3Cl)cc1 (stereo not given) [Fenoldopam mesylate]	-0.92
C[N+](C)(C)CCO.[Cl-] [Choline Chloride]	-0.76
Cc1ccc(Sc2ccccc2N2CCNCC2)c(C)c1	-0.46
CO/N=C(\C(=O)N[C@@H]1C(=O)N2C(C(=O)OCOC(=O)C(C)(C)C)=C(/C=C\c3scnc3C)CS[C@H]12)c1csc(N)n1 [Cefditoren Pivoxil]	0.78
NCC[C@H](O)C(=O)N[C@@H]1C[C@H](N)[C@@H](O[C@H]2O[C@H](CN)[C@@H](O)[C@H](O)[C@H]2O)[C@H](O)[C@H]1O[C@H]1O[C@H](CO)[C@@H](O)[C@H](N)[C@H]1O [Amikacin hydrate]	-0.33
CO/N=C(\C(=O)N[C@@H]1C(=O)N2C(C(=O)[O-])=C(C[n+]3cccc4c3CCC4)CS[C@H]12)c1csc(N)n1 [Cefpirome sulfate]	0
CCN(CC)CCNC(=O)c1cc(Cl)c(N)cc1OC [Metoclopramide]	0.35
CN1[C@@H]2CC[C@H]1C[C@@H](OC(=O)c1c[nH]c3ccccc13)C2 [Tropisetron HCl]	0.19
CCOc1cc(N)c(Cl)cc1C(=O)NCC1CN(Cc2ccc(F)cc2)CCO1 (stereo not given) [Mosapride Citrate]	0.97
O=C1CN2Cc3c(ccc(Cl)c3Cl)N=C2N1 [Anagrelide HCl]	0.14
CCCN1C[C@H](C)[C@@H](O)[C@](C)(O)[C@@H](CC)OC(=O)[C@H](C)[C@@H](O[C@H]2C[C@@](C)(OC)[C@@H](O)[C@H](C)O2)[C@H](C)[C@@H](O[C@@H]2O[C@H](C)C[C@H](N(C)C)[C@H]2O)[C@](C)(O)C[C@H]1C [Gamithromycin]	0.28
CO/N=C(\C(=O)N[C@@H]1C(=O)N2C(C(=O)O)=C(COC(N)=O)CS[C@H]12)c1ccco1 [Cefuroxime sodium]	-0.92
CN[C@H]1C(=O)N[C@@H]2Cc3ccc(cc3)Oc3cc4cc(c3O[C@@H]3O[C@H](C(=O)O)[C@@H](O)[C@H](O)[C@H]3NC(=O)CCCCCCCCC(C)C)Oc3ccc(cc3Cl)[C@@H](O)[C@@H]3NC(=O)[C@H](NC(=O)[C@@H]4NC(=O)[C@@H](NC2=O)c2cc(cc(O)c2Cl)Oc2cc1ccc2O)c1ccc(O)c(c1)-c1c(O[C@H]2O[C@H](CO)[C@@H](O)[C@H](O)[C@@H]2O)cc(O)cc1[C@@H](C(=O)NCCCN(C)C)NC3=O [Dalbavancin]	1.97
Cn1nnc(-c2ccc(-c3ccc(N4C[C@H](COP(=O)(O)O)OC4=O)cc3F)cn2)n1 [Tedizolid Phosphate]	-0.98
CC(C)NNC(=O)c1ccncc1 [Iproniazid]	0.2
N=C(N)NC(=O)c1nc(Cl)c(N)nc1N [Amiloride HCl dihydrate]	-1.45
COc1cc(Cc2cnc(N)nc2N)cc(OC)c1OC [Trimethoprim]	-0.12
COc1ccc(CN2CCN(C(c3ccc(F)cc3)c3ccc(F)cc3)CC2)c(OC)c1OC [Lomerizine 2HCl]	-0.52
CN1CCOC(c2ccccc2)c2ccccc2C1 (stereo not given) [Nefopam HCl]	-0.51
CO/N=C(\C(=O)N[C@@H]1C(=O)N2C(C(=O)O)=C(CSc3nc(C)c(CC(=O)O)s3)CS[C@H]12)c1csc(N)n1 [Cefodizime Sodium]	-0.09
